# Data published in PubChem BioAssay AID1159580 (chemical genetic matrix, 2015).
# The whole screen tested about 5,500 compounds, of which about 2,000 (36%) were called active. About 18% were inconclusive and are not listed. Some of the results follow. A number with no mark means an inactive call. Rule as the data show it: active = normalized growth mostly below about 0.91 (no sharp cut-off); inconclusive = no clear call, values can overlap the other calls; inactive = mostly above about 0.92.
# Assay: chemical genetic growth profiling, strain panel (AID 1159580);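 also: tested at 20 µM; growth read once vehicle control cultures reached saturation at 30 °C; 1 = growth at the plate median or of vehicle wells; lower values mean less growth of the strain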
# Conditions: S. cerevisiae deletion strains, growth OD
compound,measurement,setting,value
CC(=O)C1COc2ccc(C)cc2C1=O (configuration not stated),normalized growth,"locus YAL013W, strain DEP1, hits give low values",0.972
same,normalized growth,"locus YBR229C, strain ROT2, hits give low values",0.898 (active)
same,normalized growth,"locus YCL061C, strain MRC1, hits give low values",0.916
same,normalized growth,"locus YDL101C, strain DUN1, hits give low values",0.838 (active)
same,normalized growth,"locus YDR150W, strain NUM1, hits give low values",0.984
same,normalized growth,"locus YEL061C, strain CIN8, hits give low values",0.924
same,normalized growth,"locus YGR078C, strain PAC10, hits give low values",0.952
same,normalized growth,"locus YHR030C, strain SLT2, hits give low values",0.291 (active)
same,normalized growth,"locus YHR087W, strain rtc3, hits give low values",0.916
same,normalized growth,"locus YJL187C, strain SWE1, hits give low values",0.888 (active)
same,normalized growth,"locus YJR043C, strain POL32, hits give low values",0.931
same,normalized growth,"locus YJR075W, strain HOC1, hits give low values",0.903
same,normalized growth,"locus YKL190W, strain CNB1, hits give low values",0.832 (active)
same,normalized growth,"locus YLR039C, strain RIC1, hits give low values",0.173 (active)
same,normalized growth,"locus YLR058C, strain SHM2 (second series), hits give low values",0.923 (active)
same,normalized growth,"locus YLR085C, strain ARP6, hits give low values",0.44 (active)
same,normalized growth,"locus YLR262C, strain YPT6, hits give low values",0.176 (active)
same,normalized growth,"locus YML094W, strain GIM5, hits give low values",0.848 (active)
same,normalized growth,"locus YMR219W, strain ESC1, hits give low values",0.928 (active)
same,normalized growth,"locus YMR263W, strain SAP30, hits give low values",0.96
same,normalized growth,"locus YNL153C, strain GIM3, hits give low values",0.954
same,normalized growth,"locus YNL298W, strain CLA4 (second series), hits give low values",0.855
same,normalized growth,"locus YNL322C, strain KRE1, hits give low values",0.979
same,normalized growth,"locus YNR030W, strain Alg12, hits give low values",0.901
same,normalized growth,"locus YPL055C, strain LGE1, hits give low values",0.93
same,normalized growth,"locus YPL241C, strain CIN2, hits give low values",0.914
same,normalized growth,"locus YPR135W, strain CTF4, hits give low values",0.58 (active)
